# In paper PMC7862700, “An all-to-all approach to the identification of sequence-specific readers for epigenetic DNA modifications on cytosine”:
# Experiments:
# Assay in all cases: DAPPL (digital affinity profiling via proximity ligation, sequencing); 10 mM Tris-HCl pH 7.5, 50 mM NaCl, 1 mM DTT, 4% glycerol, room temperature, 30 min; GST-TFs on glutathione beads, 16-mer random dsDNA library, 0.1% formaldehyde crosslink after washing; high values mean tight binding
# Settings in all cases: protein: recombinant; tags: N-terminal GST; dsDNA, one strand shown
# FLI1 = molecular target: T1, FLI1 (Homo sapiens, UniProt Q01543 1-452)
# T1 sequence: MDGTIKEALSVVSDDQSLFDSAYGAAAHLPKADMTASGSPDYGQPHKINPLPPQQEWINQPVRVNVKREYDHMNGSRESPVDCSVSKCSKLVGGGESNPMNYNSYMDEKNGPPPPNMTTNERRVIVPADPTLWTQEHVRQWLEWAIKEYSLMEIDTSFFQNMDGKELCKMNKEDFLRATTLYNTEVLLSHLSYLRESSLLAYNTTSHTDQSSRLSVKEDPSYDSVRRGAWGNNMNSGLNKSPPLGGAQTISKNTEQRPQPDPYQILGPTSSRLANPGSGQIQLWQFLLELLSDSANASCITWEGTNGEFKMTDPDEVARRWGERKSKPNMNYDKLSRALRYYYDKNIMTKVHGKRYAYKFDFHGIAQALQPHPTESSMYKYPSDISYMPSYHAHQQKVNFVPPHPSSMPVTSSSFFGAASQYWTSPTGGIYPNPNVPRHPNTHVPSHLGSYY
# Method in brief: (§1)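 Human transcription factors carrying a GST fusion were produced in yeast, bound to glutathione beads, tagged with DNA barcodes and pooled together with a tag-only sample. Each pool was held with 200 nmole of a random double-stranded 16-mer DNA library in Tris/NaCl/DTT/glycerol buffer for 30 min at room temperature, then washed, crosslinked in 0.1% formaldehyde, proximity-ligated with BsaI/T4 ligase (1 h, 37 °C), PCR-amplified and sequenced on an Illumina NextSeq500. Binding signal is the read frequency of each hexamer for a given factor divided by its frequency in the tag-only sample.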
# ELK1 = molecular target: T2, ELK1 (Homo sapiens, UniProt P19419 1-428)
# T2 sequence: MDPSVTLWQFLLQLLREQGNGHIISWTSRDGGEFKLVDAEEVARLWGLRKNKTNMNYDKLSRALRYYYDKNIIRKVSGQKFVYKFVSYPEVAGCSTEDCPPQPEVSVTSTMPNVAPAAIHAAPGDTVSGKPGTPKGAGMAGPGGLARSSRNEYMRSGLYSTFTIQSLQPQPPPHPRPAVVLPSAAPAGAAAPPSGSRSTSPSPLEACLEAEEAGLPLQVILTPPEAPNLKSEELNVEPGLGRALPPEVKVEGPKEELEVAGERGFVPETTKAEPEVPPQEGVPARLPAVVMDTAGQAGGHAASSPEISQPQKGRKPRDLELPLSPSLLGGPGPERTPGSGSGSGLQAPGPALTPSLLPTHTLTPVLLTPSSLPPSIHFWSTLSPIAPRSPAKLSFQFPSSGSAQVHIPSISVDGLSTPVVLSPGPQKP
# Method in brief: as §1
# GABPA = molecular target: T3, GABPA (Homo sapiens, UniProt Q06546 1-454)
# T3 sequence: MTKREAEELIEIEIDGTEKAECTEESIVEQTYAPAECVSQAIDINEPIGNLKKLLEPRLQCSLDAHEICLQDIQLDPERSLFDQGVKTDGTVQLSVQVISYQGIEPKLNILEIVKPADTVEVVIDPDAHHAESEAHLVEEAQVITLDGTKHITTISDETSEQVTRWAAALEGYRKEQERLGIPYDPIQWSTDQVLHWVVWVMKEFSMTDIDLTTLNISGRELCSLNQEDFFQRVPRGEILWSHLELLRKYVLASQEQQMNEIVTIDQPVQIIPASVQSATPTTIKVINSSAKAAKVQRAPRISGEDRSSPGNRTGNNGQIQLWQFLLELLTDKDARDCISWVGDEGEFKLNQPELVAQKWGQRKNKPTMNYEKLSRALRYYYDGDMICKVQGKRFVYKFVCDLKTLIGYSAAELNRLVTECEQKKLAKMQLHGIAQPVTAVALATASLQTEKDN
# Method in brief: as §1
# ERG = molecular target: T4, ERG (Homo sapiens, UniProt P11308 1-479)
# T4 sequence: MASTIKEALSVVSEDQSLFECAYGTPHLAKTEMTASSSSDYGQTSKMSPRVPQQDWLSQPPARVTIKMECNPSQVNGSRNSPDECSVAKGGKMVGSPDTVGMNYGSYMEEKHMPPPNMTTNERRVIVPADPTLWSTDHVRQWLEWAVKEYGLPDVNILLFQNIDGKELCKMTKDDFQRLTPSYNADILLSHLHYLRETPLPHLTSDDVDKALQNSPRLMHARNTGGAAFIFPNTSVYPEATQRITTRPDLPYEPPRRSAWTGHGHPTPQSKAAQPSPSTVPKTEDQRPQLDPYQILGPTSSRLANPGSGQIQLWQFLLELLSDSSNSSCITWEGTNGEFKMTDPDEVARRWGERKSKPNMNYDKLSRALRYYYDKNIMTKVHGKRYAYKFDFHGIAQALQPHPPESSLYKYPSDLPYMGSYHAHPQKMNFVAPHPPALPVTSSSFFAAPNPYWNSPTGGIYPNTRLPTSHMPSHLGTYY
# Method in brief: as §1
# ELF1 = ELF1 (Homo sapiens, UniProt P32519 1-619)
# Method in brief: as §1
# EHF = molecular target: T5, EHF (Homo sapiens, UniProt Q9NZC4 1-300)
# T5 sequence: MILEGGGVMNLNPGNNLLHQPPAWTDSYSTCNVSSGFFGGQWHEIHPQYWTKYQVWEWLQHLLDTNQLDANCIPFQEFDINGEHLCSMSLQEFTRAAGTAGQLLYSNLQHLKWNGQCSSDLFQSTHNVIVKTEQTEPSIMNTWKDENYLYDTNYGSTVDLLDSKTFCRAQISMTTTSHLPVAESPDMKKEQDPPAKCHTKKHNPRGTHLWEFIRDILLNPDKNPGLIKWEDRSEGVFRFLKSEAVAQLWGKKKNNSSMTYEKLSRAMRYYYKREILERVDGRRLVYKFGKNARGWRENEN
# Method in brief: as §1
# SPI1 = SPI1 (Homo sapiens, UniProt P17947 1-270)
# Method in brief: as §1
# SPIB = SPIB (Homo sapiens, UniProt Q01892 1-262)
# Method in brief: as §1
# ELK3 = molecular target: T6, ELK3 (Homo sapiens, UniProt P41970 1-407)
# T6 sequence: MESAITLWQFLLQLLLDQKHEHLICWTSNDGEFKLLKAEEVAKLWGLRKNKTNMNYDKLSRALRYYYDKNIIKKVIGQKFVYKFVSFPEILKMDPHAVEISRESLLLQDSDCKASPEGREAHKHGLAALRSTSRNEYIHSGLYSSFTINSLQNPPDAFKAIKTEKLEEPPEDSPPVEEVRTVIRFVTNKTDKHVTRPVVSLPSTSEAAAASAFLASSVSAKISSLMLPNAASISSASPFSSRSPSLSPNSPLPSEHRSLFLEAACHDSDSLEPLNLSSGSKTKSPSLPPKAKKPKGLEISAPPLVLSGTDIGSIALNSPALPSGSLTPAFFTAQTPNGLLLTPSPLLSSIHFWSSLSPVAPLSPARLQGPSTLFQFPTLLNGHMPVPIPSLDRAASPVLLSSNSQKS
# Method in brief: as §1
# FEV = molecular target: T7, FEV (Homo sapiens, UniProt Q99581 1-238)
# T7 sequence: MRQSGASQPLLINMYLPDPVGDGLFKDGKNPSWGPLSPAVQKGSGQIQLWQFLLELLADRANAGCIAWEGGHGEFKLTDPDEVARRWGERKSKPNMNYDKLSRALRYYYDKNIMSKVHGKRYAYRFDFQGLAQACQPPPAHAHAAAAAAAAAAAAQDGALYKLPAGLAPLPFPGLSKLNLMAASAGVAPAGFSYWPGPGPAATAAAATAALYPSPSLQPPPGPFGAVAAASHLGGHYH
# Method in brief: as §1
# ETV5 = ETV5 (Homo sapiens, UniProt P41161 1-510)
# Method in brief: as §1
# ELF4 = ELF4 (Homo sapiens, UniProt Q99607 1-663)
# Method in brief: as §1
# ETV1 = ETV1 (Homo sapiens, UniProt P50549 1-477)
# Method in brief: as §1
# ERF = molecular target: T8, ERF (Homo sapiens, UniProt P50548 1-548)
# T8 sequence: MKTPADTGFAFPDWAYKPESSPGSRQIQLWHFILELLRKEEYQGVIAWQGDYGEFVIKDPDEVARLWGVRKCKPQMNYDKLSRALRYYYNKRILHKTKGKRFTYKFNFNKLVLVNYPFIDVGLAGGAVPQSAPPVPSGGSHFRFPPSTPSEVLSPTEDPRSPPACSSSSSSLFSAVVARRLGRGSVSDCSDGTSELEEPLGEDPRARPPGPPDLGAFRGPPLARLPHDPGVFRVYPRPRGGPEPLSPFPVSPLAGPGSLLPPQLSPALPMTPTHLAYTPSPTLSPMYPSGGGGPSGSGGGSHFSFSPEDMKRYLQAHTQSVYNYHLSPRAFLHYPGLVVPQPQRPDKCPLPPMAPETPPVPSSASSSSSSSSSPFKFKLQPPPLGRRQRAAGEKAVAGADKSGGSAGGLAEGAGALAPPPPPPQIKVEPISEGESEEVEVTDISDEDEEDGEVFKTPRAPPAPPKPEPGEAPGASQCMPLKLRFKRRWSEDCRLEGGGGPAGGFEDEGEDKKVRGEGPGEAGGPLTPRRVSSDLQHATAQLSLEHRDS
# Method in brief: as §1
# ETV3L = molecular target: T9, ETV3L (Homo sapiens, UniProt Q6ZN32 1-361)
# T9 sequence: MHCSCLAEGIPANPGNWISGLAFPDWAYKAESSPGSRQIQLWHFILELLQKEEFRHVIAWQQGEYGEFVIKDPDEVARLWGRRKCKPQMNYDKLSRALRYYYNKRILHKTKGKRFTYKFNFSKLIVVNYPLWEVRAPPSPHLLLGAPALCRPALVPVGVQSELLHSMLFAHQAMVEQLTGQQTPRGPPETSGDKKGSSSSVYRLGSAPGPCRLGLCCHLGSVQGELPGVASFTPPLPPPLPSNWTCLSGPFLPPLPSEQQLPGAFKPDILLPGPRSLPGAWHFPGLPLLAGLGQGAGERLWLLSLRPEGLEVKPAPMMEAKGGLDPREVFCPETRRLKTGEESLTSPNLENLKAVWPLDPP
# Method in brief: as §1
# ETS2 = molecular target: T10, ETS2 (Homo sapiens, UniProt P15036 1-469)
# T10 sequence: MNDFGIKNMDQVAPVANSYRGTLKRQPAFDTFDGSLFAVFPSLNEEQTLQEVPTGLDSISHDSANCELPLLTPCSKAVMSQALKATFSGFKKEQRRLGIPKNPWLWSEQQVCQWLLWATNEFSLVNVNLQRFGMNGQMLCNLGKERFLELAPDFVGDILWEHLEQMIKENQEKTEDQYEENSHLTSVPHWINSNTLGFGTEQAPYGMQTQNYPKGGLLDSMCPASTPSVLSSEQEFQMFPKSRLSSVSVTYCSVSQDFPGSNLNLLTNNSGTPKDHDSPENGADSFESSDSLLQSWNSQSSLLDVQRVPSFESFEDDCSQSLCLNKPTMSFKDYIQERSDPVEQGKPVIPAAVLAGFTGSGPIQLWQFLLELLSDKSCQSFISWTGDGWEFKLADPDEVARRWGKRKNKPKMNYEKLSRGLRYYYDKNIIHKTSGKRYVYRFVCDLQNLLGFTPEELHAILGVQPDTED
# Method in brief: as §1
# SPDEF = molecular target: T11, SPDEF (Homo sapiens, UniProt O95238 1-335)
# T11 sequence: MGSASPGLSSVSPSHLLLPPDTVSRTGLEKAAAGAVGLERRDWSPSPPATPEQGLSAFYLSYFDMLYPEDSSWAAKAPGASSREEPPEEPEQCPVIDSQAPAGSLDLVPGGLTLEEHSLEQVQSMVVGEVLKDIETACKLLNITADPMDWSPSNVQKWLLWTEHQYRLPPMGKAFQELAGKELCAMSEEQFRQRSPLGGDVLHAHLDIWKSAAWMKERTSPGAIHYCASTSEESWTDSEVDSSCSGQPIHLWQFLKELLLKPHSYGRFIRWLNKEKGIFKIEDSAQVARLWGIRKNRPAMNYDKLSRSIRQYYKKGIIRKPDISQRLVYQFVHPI
# Method in brief: as §1
# ETV3 = molecular target: T12, ETV3 (Homo sapiens, UniProt P41162-2 1-143)
# T12 sequence: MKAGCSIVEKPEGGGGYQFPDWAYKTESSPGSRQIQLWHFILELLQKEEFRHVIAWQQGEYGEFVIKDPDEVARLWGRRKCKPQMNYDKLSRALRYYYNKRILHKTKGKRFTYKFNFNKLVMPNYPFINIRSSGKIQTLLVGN
# Method in brief: as §1
# ETV6 = ETV6 (Homo sapiens, UniProt P41212 1-452)
# Method in brief: as §1
# ELF4, sequence (Q99607 whole entry): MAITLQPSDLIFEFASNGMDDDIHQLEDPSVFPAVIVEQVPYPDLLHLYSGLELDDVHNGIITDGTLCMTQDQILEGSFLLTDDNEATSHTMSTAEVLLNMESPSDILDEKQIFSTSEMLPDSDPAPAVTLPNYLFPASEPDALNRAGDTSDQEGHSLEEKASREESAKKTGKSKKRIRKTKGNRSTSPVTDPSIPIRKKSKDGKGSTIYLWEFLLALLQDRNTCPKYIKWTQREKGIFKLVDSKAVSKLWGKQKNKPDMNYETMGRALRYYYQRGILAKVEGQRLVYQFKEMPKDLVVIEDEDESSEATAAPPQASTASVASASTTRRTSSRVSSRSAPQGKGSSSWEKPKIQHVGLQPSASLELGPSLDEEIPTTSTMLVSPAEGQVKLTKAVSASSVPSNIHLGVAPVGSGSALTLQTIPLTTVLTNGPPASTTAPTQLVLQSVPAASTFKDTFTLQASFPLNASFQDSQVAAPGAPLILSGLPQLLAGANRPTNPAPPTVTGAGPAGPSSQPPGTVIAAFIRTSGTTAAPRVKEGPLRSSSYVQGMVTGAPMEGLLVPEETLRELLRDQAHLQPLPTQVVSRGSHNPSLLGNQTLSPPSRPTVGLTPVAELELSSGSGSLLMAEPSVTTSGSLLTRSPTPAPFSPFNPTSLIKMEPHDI
# ETV5, sequence (P41161 whole entry): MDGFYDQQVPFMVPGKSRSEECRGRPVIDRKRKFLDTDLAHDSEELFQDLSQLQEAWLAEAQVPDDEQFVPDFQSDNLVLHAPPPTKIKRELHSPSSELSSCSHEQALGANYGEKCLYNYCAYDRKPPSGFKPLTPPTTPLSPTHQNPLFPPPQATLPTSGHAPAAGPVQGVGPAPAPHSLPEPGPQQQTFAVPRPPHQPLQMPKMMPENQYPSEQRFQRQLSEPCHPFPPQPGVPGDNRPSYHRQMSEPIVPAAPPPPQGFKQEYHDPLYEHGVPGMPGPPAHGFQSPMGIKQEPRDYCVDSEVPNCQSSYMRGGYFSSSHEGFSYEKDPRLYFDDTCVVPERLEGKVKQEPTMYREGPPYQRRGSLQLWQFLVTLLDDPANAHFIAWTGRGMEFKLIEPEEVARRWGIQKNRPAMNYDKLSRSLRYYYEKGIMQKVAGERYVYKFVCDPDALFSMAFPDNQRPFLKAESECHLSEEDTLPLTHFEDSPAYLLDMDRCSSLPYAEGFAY
# ELF1, sequence (P32519 whole entry): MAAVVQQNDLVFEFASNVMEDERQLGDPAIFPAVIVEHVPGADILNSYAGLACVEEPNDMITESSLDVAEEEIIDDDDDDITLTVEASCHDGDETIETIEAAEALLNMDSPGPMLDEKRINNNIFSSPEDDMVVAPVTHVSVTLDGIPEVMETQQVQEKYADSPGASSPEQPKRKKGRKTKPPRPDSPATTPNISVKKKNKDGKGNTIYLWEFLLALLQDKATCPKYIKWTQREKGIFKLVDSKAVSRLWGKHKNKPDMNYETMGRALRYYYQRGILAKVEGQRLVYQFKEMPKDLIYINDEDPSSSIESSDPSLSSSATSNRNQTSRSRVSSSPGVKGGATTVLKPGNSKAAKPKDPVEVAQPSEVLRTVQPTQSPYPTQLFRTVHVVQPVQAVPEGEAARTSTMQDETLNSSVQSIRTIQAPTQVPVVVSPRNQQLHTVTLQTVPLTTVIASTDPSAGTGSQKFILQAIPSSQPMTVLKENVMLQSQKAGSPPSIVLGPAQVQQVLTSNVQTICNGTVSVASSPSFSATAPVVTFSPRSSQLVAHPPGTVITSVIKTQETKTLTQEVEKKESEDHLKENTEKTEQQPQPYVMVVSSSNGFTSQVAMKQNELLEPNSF
# SPIB, sequence (Q01892 whole entry): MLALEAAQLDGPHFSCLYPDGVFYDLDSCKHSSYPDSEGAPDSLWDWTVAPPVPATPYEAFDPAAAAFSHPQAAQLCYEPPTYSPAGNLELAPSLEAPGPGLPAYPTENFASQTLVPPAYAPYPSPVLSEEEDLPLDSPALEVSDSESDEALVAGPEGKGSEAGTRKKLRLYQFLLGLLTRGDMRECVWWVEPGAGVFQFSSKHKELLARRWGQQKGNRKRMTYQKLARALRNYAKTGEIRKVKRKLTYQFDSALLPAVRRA
# ETV1, sequence (P50549 whole entry): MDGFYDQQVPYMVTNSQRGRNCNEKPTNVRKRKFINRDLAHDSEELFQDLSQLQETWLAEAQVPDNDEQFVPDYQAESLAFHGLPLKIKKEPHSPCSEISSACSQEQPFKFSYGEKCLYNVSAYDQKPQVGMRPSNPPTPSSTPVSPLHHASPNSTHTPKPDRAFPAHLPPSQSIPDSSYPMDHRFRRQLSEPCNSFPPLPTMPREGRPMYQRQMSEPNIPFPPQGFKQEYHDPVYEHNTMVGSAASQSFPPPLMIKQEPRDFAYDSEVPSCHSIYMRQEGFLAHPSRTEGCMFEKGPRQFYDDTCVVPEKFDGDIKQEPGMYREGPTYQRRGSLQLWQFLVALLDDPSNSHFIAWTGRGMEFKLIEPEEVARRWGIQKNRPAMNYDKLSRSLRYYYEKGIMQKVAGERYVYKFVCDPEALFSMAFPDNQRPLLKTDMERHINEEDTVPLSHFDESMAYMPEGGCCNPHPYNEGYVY
# ETV6, sequence (P41212 whole entry): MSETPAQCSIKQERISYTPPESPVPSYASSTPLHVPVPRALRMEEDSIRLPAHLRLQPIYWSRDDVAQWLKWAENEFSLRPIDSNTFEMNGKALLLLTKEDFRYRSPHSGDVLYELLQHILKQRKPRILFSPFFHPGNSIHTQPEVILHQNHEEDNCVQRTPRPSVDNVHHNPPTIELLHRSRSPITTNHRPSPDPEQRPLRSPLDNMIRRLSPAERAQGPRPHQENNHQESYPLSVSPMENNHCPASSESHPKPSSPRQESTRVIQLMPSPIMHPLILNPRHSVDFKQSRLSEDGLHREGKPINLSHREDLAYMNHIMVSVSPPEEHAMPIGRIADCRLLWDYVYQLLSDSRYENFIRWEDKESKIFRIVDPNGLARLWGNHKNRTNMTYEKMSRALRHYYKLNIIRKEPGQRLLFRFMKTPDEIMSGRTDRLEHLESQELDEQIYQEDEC
sequence,measurement,setting,value
CCAACC,binding signal,FLI1,"1.12 fold enrichment (6-mer frequency, TF over GST control)"
same,binding signal,ELK1,"1.1 fold enrichment (6-mer frequency, TF over GST control)"
same,binding signal,GABPA,"1.01 fold enrichment (6-mer frequency, TF over GST control)"
same,binding signal,ERG,"1.09 fold enrichment (6-mer frequency, TF over GST control)"
same,binding signal,ELF1,"1.16 fold enrichment (6-mer frequency, TF over GST control)"
same,binding signal,EHF,"1.04 fold enrichment (6-mer frequency, TF over GST control)"
same,binding signal,SPI1,"1.11 fold enrichment (6-mer frequency, TF over GST control)"
same,binding signal,SPIB,"1.06 fold enrichment (6-mer frequency, TF over GST control)"
same,binding signal,ELK3,"1.06 fold enrichment (6-mer frequency, TF over GST control)"
same,binding signal,FEV,"1.1 fold enrichment (6-mer frequency, TF over GST control)"
same,binding signal,ETV5,"1.01 fold enrichment (6-mer frequency, TF over GST control)"
same,binding signal,ELF4,"1.15 fold enrichment (6-mer frequency, TF over GST control)"
same,binding signal,ETV1,"1.04 fold enrichment (6-mer frequency, TF over GST control)"
same,binding signal,ERF,"1.14 fold enrichment (6-mer frequency, TF over GST control)"
same,binding signal,ETV3L,"1.09 fold enrichment (6-mer frequency, TF over GST control)"
same,binding signal,ETS2,"1.18 fold enrichment (6-mer frequency, TF over GST control)"
same,binding signal,SPDEF,"1.11 fold enrichment (6-mer frequency, TF over GST control)"
same,binding signal,ETV3,"1.11 fold enrichment (6-mer frequency, TF over GST control)"
same,binding signal,ETV6,"1.08 fold enrichment (6-mer frequency, TF over GST control)"
